# In paper PMC7862700, “An all-to-all approach to the identification of sequence-specific readers for epigenetic DNA modifications on cytosine”:
# Experiments:
# Experiment in all cases: DAPPL (digital affinity profiling via proximity ligation, sequencing); 10 mM Tris-HCl pH 7.5, 50 mM NaCl, 1 mM DTT, 4% glycerol, room temperature, 30 min; GST-TFs on glutathione beads, 16-mer random dsDNA library, 0.1% formaldehyde crosslink after washing; high values mean tight binding
# FLI1 = molecular target: T1, FLI1 (Homo sapiens, UniProt Q01543 1-452); details: protein: recombinant; tags: N-terminal GST; dsDNA, one strand shown
# T1 sequence: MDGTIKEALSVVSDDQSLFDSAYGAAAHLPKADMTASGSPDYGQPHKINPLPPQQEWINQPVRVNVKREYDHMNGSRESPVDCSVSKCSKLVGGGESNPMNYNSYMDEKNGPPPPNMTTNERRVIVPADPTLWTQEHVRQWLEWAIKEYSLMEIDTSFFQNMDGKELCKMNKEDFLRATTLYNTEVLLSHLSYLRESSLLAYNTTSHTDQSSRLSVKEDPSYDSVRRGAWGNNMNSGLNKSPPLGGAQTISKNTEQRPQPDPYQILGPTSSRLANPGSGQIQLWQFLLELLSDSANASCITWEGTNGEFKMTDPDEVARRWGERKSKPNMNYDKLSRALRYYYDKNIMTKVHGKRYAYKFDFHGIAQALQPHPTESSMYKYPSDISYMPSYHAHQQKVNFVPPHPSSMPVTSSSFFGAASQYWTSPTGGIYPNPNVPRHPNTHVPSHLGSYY
# Method in brief: (§1)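 The binding signal reported is, for every hexamer, its read frequency for a factor over its read frequency for the tag-only sample. Reads came from pools of yeast-expressed, GST-fused human transcription factors on glutathione beads, barcoded with DNA and mixed with that sample, which were incubated with 200 nmole of a random double-stranded 16-mer DNA library in Tris/NaCl/DTT/glycerol buffer at room temperature for 30 min. After washing, the pools were crosslinked with 0.1% formaldehyde, proximity-ligated with BsaI/T4 ligase for 1 h at 37 °C, PCR-amplified and sequenced on an Illumina NextSeq500.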
# ELK1 = molecular target: T2, ELK1 (Homo sapiens, UniProt P19419 1-428); details: protein: recombinant; tags: N-terminal GST; dsDNA, one strand shown
# T2 sequence: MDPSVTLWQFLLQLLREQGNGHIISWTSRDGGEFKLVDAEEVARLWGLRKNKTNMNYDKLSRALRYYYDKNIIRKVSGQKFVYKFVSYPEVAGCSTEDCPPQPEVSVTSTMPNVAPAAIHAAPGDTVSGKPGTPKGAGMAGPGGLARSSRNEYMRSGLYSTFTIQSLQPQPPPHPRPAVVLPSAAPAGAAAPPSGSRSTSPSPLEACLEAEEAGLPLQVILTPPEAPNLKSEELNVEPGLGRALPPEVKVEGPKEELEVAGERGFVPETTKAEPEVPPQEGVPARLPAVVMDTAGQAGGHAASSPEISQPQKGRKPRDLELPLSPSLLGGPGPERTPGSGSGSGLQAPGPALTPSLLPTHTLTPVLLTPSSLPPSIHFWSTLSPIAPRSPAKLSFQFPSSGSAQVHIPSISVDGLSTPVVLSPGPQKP
# Method in brief: as §1
# GABPA = molecular target: T3, GABPA (Homo sapiens, UniProt Q06546 1-454); details: protein: recombinant; tags: N-terminal GST; dsDNA, one strand shown
# T3 sequence: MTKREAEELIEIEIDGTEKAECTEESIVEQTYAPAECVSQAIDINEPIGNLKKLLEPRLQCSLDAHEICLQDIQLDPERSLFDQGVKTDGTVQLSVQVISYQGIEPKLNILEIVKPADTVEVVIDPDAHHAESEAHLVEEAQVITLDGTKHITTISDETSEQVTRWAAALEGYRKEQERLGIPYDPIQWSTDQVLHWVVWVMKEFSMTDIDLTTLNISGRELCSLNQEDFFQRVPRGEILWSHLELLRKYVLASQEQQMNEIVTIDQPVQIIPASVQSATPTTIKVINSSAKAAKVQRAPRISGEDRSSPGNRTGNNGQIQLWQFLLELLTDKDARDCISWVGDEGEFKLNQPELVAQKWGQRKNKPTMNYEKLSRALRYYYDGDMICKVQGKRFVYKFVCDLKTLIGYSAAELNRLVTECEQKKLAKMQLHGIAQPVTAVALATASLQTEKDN
# Method in brief: as §1
# ERG = molecular target: T4, ERG (Homo sapiens, UniProt P11308 1-479); details: protein: recombinant; tags: N-terminal GST; dsDNA, one strand shown
# T4 sequence: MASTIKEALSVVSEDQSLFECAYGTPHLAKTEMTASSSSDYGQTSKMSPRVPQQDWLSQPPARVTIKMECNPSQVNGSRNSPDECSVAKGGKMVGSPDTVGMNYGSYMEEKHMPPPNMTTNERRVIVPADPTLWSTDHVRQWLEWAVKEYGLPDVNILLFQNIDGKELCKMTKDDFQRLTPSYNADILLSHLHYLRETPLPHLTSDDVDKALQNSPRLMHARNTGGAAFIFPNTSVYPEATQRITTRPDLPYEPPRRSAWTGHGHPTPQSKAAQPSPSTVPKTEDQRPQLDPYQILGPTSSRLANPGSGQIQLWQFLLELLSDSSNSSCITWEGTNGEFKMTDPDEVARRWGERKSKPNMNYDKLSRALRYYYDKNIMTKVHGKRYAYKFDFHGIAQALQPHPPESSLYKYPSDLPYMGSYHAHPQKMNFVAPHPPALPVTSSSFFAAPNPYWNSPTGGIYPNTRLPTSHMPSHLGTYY
# Method in brief: as §1
# ELF1 = ELF1 (Homo sapiens, UniProt P32519 1-619); details: protein: recombinant; tags: N-terminal GST; dsDNA, one strand shown
# Method in brief: as §1
# EHF = molecular target: T5, EHF (Homo sapiens, UniProt Q9NZC4 1-300); details: protein: recombinant; tags: N-terminal GST; dsDNA, one strand shown
# T5 sequence: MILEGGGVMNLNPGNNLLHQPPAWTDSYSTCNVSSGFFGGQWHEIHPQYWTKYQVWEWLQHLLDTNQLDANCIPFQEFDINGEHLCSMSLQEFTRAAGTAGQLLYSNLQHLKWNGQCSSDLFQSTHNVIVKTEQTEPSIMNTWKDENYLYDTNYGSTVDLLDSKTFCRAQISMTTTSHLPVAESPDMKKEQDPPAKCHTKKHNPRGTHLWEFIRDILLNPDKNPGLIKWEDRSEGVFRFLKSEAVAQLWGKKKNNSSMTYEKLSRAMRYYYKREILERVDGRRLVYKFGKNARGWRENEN
# Method in brief: as §1
# SPI1 = SPI1 (Homo sapiens, UniProt P17947 1-270); details: protein: recombinant; tags: N-terminal GST; dsDNA, one strand shown
# Method in brief: as §1
# SPIB = SPIB (Homo sapiens, UniProt Q01892 1-262); details: protein: recombinant; tags: N-terminal GST; dsDNA, one strand shown
# Method in brief: as §1
# ELK3 = molecular target: T6, ELK3 (Homo sapiens, UniProt P41970 1-407); details: protein: recombinant; tags: N-terminal GST; dsDNA, one strand shown
# T6 sequence: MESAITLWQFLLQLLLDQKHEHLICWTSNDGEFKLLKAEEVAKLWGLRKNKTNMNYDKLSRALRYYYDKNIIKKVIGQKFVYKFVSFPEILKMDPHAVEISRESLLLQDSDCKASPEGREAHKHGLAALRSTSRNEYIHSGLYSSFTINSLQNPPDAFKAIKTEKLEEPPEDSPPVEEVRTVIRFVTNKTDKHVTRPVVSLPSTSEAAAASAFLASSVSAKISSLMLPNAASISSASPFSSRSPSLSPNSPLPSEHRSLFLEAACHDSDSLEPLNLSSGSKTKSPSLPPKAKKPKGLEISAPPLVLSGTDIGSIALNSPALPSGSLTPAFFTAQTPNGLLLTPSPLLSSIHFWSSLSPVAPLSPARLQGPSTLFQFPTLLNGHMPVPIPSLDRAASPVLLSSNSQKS
# Method in brief: as §1
# FEV = molecular target: T7, FEV (Homo sapiens, UniProt Q99581 1-238); details: protein: recombinant; tags: N-terminal GST; dsDNA, one strand shown
# T7 sequence: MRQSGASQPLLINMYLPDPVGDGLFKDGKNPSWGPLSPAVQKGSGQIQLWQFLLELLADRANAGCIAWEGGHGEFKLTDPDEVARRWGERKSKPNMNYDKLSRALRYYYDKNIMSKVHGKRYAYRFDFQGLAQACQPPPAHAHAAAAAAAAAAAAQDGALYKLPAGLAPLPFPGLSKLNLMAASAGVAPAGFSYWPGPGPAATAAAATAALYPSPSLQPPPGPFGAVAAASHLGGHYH
# Method in brief: as §1
# ETV5 = ETV5 (Homo sapiens, UniProt P41161 1-510); details: protein: recombinant; tags: N-terminal GST; dsDNA, one strand shown
# Method in brief: as §1
# HSF1 = HSF1 (Homo sapiens, UniProt Q00613 1-529); details: protein: recombinant; tags: N-terminal GST; chain copies: 3; dsDNA, one strand shown
# Method in brief: as §1
# SPIC = molecular target: T8, SPIC (Homo sapiens, UniProt Q8N5J4 1-248); details: protein: recombinant; tags: N-terminal GST; dsDNA, one strand shown
# T8 sequence: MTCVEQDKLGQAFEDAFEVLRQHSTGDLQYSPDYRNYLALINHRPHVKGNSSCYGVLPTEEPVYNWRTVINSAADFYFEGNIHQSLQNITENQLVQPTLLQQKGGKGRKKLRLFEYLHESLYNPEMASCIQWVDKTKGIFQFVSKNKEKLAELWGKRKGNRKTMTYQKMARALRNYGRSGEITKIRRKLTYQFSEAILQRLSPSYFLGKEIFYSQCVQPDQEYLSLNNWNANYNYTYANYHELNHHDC
# Method in brief: as §1
# ELF4 = ELF4 (Homo sapiens, UniProt Q99607 1-663); details: protein: recombinant; tags: N-terminal GST; dsDNA, one strand shown
# Method in brief: as §1
# ELK4 = molecular target: T9, ELK4 (Homo sapiens, UniProt P28324-2 1-405); details: protein: recombinant; tags: N-terminal GST; dsDNA, one strand shown
# T9 sequence: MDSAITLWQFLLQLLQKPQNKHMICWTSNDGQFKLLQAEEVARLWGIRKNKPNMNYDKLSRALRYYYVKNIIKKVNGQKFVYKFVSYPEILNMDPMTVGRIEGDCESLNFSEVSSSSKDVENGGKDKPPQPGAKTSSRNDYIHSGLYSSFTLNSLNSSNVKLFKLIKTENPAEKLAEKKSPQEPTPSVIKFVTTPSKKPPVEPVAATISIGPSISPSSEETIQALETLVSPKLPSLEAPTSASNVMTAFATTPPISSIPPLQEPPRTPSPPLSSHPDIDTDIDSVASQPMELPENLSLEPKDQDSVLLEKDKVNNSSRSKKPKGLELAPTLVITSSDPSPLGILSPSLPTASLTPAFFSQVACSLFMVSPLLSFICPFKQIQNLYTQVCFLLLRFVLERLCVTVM
# Method in brief: as §1
# ETV2 = molecular target: T10, ETV2 (Homo sapiens, UniProt O00321 1-342); details: protein: recombinant; tags: N-terminal GST; dsDNA, one strand shown
# T10 sequence: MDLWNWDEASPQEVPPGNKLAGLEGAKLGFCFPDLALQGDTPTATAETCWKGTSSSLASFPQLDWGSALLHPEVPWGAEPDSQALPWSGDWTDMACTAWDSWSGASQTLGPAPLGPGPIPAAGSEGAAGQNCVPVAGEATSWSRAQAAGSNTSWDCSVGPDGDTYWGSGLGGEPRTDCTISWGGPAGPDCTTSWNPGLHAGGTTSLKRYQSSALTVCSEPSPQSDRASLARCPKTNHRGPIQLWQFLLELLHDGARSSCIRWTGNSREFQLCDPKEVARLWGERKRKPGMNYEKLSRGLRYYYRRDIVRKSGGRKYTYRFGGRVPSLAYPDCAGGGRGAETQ
# Method in brief: as §1
# ELF3 = molecular target: T11, ELF3 (Homo sapiens, UniProt P78545 1-371); details: protein: recombinant; tags: N-terminal GST; dsDNA, one strand shown
# T11 sequence: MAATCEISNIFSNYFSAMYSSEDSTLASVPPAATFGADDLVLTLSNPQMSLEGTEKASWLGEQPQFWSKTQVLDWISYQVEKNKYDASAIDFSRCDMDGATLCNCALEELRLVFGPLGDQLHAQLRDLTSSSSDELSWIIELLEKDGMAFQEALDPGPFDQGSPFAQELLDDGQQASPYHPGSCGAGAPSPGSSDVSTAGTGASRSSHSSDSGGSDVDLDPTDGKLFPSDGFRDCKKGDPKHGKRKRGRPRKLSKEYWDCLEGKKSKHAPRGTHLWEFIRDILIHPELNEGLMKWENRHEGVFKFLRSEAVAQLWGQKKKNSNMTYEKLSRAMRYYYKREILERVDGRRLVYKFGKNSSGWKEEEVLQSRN
# Method in brief: as §1
# ETV1 = ETV1 (Homo sapiens, UniProt P50549 1-477); details: protein: recombinant; tags: N-terminal GST; dsDNA, one strand shown
# Method in brief: as §1
# Chain of ELF1 (P32519 whole entry): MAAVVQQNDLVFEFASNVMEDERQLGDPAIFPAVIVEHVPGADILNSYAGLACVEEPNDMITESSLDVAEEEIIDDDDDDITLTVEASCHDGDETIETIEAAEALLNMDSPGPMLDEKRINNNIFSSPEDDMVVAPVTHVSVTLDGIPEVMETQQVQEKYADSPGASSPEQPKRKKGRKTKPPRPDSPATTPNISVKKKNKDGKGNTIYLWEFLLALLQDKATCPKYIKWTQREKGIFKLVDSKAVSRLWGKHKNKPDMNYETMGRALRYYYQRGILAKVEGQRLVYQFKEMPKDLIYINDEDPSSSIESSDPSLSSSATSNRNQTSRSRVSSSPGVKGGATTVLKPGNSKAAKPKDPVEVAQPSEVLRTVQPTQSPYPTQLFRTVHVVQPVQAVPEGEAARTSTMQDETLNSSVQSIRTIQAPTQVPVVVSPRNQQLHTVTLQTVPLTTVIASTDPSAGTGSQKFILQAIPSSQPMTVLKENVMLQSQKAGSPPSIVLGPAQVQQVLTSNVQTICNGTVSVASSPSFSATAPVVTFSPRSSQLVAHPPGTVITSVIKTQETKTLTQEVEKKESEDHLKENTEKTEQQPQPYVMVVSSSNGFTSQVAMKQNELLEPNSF
# Chain of HSF1 (Q00613 whole entry): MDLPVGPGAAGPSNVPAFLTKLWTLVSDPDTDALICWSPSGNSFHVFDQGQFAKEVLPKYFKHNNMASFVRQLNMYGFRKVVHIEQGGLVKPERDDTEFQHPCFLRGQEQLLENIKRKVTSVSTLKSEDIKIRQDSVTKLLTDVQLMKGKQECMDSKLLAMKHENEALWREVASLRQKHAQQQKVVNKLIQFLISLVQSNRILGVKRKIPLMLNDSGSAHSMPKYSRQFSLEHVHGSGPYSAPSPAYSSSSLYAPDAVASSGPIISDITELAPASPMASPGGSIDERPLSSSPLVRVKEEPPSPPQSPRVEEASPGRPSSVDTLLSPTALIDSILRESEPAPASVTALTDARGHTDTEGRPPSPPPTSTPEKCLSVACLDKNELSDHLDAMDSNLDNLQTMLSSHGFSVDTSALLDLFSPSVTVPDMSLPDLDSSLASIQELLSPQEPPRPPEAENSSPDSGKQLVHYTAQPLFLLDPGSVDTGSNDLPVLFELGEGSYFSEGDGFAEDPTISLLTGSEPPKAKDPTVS
# Chain of ETV5 (P41161 whole entry): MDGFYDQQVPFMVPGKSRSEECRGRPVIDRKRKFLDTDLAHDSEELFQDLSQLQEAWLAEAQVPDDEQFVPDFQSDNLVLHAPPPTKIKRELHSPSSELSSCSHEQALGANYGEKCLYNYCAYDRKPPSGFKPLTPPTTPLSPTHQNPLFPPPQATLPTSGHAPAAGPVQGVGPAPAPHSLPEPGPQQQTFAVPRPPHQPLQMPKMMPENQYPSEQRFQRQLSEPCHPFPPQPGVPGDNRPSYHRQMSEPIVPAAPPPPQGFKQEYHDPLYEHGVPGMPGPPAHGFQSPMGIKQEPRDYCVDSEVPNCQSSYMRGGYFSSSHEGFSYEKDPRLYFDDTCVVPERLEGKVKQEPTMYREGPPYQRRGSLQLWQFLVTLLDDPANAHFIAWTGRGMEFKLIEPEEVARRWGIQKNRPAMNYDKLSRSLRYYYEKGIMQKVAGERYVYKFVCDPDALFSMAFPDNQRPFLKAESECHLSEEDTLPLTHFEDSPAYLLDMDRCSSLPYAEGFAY
# Chain of SPIB (Q01892 whole entry): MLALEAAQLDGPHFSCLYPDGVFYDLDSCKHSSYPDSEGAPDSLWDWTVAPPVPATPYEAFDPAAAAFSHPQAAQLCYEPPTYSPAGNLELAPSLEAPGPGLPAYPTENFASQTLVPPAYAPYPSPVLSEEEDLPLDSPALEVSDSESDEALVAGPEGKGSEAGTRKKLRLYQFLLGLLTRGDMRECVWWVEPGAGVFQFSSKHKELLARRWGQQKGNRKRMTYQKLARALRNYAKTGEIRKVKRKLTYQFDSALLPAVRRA
# Chain of ELF4 (Q99607 whole entry): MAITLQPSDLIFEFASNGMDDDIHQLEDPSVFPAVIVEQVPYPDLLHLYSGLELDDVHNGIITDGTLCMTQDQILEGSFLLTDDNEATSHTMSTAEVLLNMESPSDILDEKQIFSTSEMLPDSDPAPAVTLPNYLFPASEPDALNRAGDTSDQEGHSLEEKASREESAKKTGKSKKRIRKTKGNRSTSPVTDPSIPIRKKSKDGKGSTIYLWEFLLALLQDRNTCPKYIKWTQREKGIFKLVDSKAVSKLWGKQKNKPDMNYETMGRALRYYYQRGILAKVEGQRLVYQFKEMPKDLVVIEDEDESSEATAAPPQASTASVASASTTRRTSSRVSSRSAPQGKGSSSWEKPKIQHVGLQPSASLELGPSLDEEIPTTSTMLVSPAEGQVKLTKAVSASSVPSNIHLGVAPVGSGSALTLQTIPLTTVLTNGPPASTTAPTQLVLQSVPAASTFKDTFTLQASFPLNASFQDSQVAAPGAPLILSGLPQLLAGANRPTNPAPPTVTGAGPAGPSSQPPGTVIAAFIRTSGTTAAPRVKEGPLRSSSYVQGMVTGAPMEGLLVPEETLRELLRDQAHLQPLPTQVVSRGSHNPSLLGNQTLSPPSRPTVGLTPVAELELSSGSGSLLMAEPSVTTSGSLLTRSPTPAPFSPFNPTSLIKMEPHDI
# Chain of ETV1 (P50549 whole entry): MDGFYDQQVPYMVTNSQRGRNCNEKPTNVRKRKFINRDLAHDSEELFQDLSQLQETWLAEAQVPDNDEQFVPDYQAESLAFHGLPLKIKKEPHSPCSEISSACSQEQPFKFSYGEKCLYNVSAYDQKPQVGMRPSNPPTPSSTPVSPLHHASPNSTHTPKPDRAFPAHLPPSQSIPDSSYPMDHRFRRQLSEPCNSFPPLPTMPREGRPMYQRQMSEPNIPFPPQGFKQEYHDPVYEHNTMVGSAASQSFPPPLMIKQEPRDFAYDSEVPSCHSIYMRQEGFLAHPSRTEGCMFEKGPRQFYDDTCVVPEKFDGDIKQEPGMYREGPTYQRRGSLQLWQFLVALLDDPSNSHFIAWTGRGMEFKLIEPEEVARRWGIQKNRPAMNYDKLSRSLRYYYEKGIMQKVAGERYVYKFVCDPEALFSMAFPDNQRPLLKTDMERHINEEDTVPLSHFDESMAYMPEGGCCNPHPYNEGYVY
sequence,measurement,setting,value
GGAAAA,binding signal,FLI1,"1.16 fold enrichment (6-mer frequency, TF over GST control)"
same,binding signal,ELK1,"1.17 fold enrichment (6-mer frequency, TF over GST control)"
same,binding signal,GABPA,"1.2 fold enrichment (6-mer frequency, TF over GST control)"
same,binding signal,ERG,"1.3 fold enrichment (6-mer frequency, TF over GST control)"
same,binding signal,ELF1,"1.14 fold enrichment (6-mer frequency, TF over GST control)"
same,binding signal,EHF,"1.38 fold enrichment (6-mer frequency, TF over GST control)"
same,binding signal,SPI1,"1.2 fold enrichment (6-mer frequency, TF over GST control)"
same,binding signal,SPIB,"1.35 fold enrichment (6-mer frequency, TF over GST control)"
same,binding signal,ELK3,"1.22 fold enrichment (6-mer frequency, TF over GST control)"
same,binding signal,FEV,"1.2 fold enrichment (6-mer frequency, TF over GST control)"
same,binding signal,ETV5,"1.32 fold enrichment (6-mer frequency, TF over GST control)"
same,binding signal,HSF1,"1.62 fold enrichment (6-mer frequency, TF over GST control)"
same,binding signal,SPIC,"1.29 fold enrichment (6-mer frequency, TF over GST control)"
same,binding signal,ELF4,"1.19 fold enrichment (6-mer frequency, TF over GST control)"
same,binding signal,ELK4,"1.01 fold enrichment (6-mer frequency, TF over GST control)"
same,binding signal,ETV2,"1.22 fold enrichment (6-mer frequency, TF over GST control)"
same,binding signal,ELF3,"1.39 fold enrichment (6-mer frequency, TF over GST control)"
same,binding signal,ETV1,"1.27 fold enrichment (6-mer frequency, TF over GST control)"
